# Compound activity (PubChem BioAssay)
# DT40 TDP1 no CPT: qHTS for Inhibitors of human tyrosyl-DNA phosphodiesterase 1 (TDP1): qHTS in cells in absence of CPT; DT40 Tdp1-/- hTDP1 cells, no CPT, ATP luminescence, 48 h; Potency, µM (highest dose often 46.2 µM), for the others: at the highest dose activity change, negative = growth inhibition, usual class: inhibitors; actives 15% (n = 420,000); AID 686978, 2013; further: potency means the concentration at half of the fitted maximal effect; nearly all actives have a fitted effect of over 55% in size
#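 A cellular qHTS used chicken DT40 cells lacking endogenous Tdp1 but carrying stably transfected human TDP1. Compounds were applied without camptothecin, and cell growth kinetics were judged by ATP-dependent luminescence after ≥48 hr.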
# IL-1B inflam inh: inflammasome signaling inhibition, IL-1 beta readout; THP-1 LPS/ATP IL-1B secretion, AlphaLISA, 16 h; stronger effect = lower value; activity change, % at 57.5 µM; actives 4.7% (n = 360,000); AID 743279; in the data active means activity change below about -50%; inconclusive means mostly about -30% to -49%
#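 Secreted IL-1B measured by AlphaLISA bead assay after 16 h compound exposure of THP-1 cells; compounds (final up to 57.5 uM) added 1 h before LPS (250 ng/mL) and ATP (1.25 mM) stimulation; lower signal means less secretion.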
# HT1080 IDH1KD tx: HT-1080 IDH1 knockdown cell toxicity (counter line); HT-1080 IDH1 knockdown viability, ATP luminescence, 48 h; Potency, µM (highest dose often 46.1 µM), inactives show at the top dose activity, negative = toxicity, actives largely listed as cytotoxic; actives 2% (n = 360,000); AID 686971;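 further: potency means the concentration at half of the fitted maximal effect; 0% = DMSO wells and -100% = cell-free medium wells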
#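 IDH1KD HT-1080 cells, 750/well, RPMI + 5% FBS; compound pinned after 2 h settling; 48 h, 37 °C; CellTiter-Glo luminescence; % activity normalised to DMSO and no-cell wells; curves fitted, classed by r2 and efficacy.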
# HT1080NT lethal: kills 2HG-producing HT-1080-NT fibrosarcoma cells; Potency, µM (top dose mostly 46.1 µM), inactives show top-dose activity, negative = less viability, most hits filed as cytotoxic; AID 686970; actives 1.6% (n = 360,000); HT-1080-NT fibrosarcoma viability, CellTiter-Glo ATP luminescence, 48 h;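 further: NT is the 2HG producing partner of a matched IDH1 knockdown line; potency means the concentration at half of the fitted maximal effect; 0% = DMSO-treated cells and -100% = media-only wells without cells; nearly all actives have a fitted effect of over 55% in size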
#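 Viability by CellTiter-Glo luminescence after 48 h compound exposure at 37C of HT-1080-NT cells (750/well, RPMI, 5% FBS). % activity scaled between DMSO wells and medium-only wells, then curve-fitted and categorized by curve class.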
# DT40 TDP1 CPT: growth inhibition of DT40 Tdp1-/-;hTDP1 cells with camptothecin (screen for TDP1 inhibitors); Potency, µM (titrated, usually from 46.2 µM), without a hit: at the highest dose activity change, negative = growth inhibition, usual class: inhibitors; chicken DT40 Tdp1-/-;hTDP1 cells + 20 nM CPT, ATP luminescence, 48 h; actives 12% (n = 420,000); AID 686979; further: potency means the concentration at half of the fitted maximal effect; nearly all actives have a fitted effect of over 55% in size
#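 Chicken DT40 Tdp1-/- cells complemented with human TDP1, 400 cells/well, exposed to compounds plus 20 nM camptothecin for at least 48 h at 37 C; viability read as ATP content by CellTiter-Glo luminescence.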
# * marks the source's active call; other numbers are inactive results; u = inconclusive; x = not tested or not shown. Rows were chosen to be rich in hits. Some 19% of all compounds tested hit in one or more screens of this group. Unless noted, the call rests on the fitted dose curve; in most records, active means well fitted curve in the direction sought with a large enough effect; inconclusive means small, poorly fitted or top-dose-only effect, or another doubt; inactive means no such curve, though single readings can be large; an effect the other way counts as inactive or inconclusive. Unless noted, on the % scale 0 is the no-effect control and ±100 the full control effect.
SMILES,DT40 TDP1 no CPT,IL-1B inflam inh,HT1080 IDH1KD tx,HT1080NT lethal,DT40 TDP1 CPT
COC(=O)[C@]12CCCCC=C1N(Cc1ccc(Cl)cc1Cl)C(=O)[C@H](CC(=O)NCc1ccccc1)C2,u,-18,-30%,-28%,u
COc1ccc(C)cc1NC(=O)CCc1c(C)nn(-c2ccc(N3CCCCC3)nn2)c1C,26µM*,u,-5%,-18%,u
Cc1sc(NC(=O)c2ccccc2F)c(CN2CCCCC2C)c1C (configuration not stated),12µM*,1,11%,8%,18µM*
COc1ccccc1N(C)S(=O)(=O)c1ccc(C(=O)N(C)Cc2ccc(Cl)s2)cc1,15µM*,u,-12%,-9%,23µM*
CC1CCN(S(=O)(=O)c2ccc(S(=O)(=O)NCC(=O)C(C)(C)C)cc2)CC1,-1%,-2,17%,10%,7%
CCN1CCN(c2cc(SC(C)C)nc(-c3ccc(OC)cc3)n2)CC1,u,-82*,-19%,-18%,23µM*
CCC(C(=O)NC1CCCC1)n1c(-c2ccncc2)nc2ccccc21 (configuration not stated),-8%,-20,1%,17%,18%
COC(=O)Cn1nnnc1-c1nc2cc(C)c(C)cc2[nH]c1=O,-22%,50,8%,18%,-14%
Cc1ccc2nc(SCC(=O)Nc3nnc(SCC(N)=O)s3)[nH]c2c1,-3%,20,1%,13%,4%
CN1C(=O)[C@H]2[C@@H](c3ccc(C(F)(F)F)cc3)N[C@]3(CCCN(Cc4ccc(Cl)cc4)C3=O)[C@H]2C1=O,16µM*,11,12%,10%,1%
C=CCNC(=O)CSc1nc2sc3c(c2c(=O)n1CCC)CCC3,15µM*,-8,-15%,-18%,u
CCn1cc(C(=O)Nc2ccc(C)cc2[N+](=O)[O-])c(C)n1,-2%,u,13%,16%,-5%
O=C1COc2ccc(C(=O)COC(=O)Cc3ccsc3)cc2N1,-7%,-5,-29%,-4%,-8%
COc1ccccc1CN1CN(S(=O)(=O)c2ccccc2)c2nc3ccccc3nc21,u,7,-5%,-7%,15µM*
C=CCN1C=C2C(=O)C(C)(OC(=O)c3ccc(OC)cc3)C(=O)C(c3ccco3)=C2C=C1CCCC (configuration not stated),-4%,22,0%,-5%,13µM*
Cc1ccc(-c2[nH]c(-c3ccc(Cl)cc3)nc2SCC(=O)NCC2CCCO2)cc1 (configuration not stated),4.1µM*,0,0%,14%,u
COc1cccc(O)c1CN1CCC(C(=O)Nc2ccc(-c3cccc(C)c3)cc2)CC1,16µM*,-95*,18µM*,23µM*,u
CS(=O)(=O)c1ccc(Cl)c(NC(=O)CN2CCN(C(=O)c3cccs3)CC2)c1,-18%,-28,0%,8%,-8%
COc1ccc(C(=O)CSc2nnc(CN3CCCCC3)n2-c2ccc(F)cc2)cc1OC,u,-7,5%,7%,-15%
Cc1nonc1CC(=O)N1CCCC(C(=O)c2cccc(C(F)(F)F)c2)C1 (configuration not stated),-25%,27,1%,0%,u
O=C(COC(=O)c1cnccn1)Nc1ncc(Cl)cc1Cl,6%,4,5%,20%,7%
O=C(O)CCC(=O)Nc1ccc2c(c1)Cc1cc(NC(=O)CCC(=O)O)ccc1-2,-24%,17,8%,10%,-3%
CC(C)CNC(=O)C1(C)CCCN1C(=O)c1ccc2c(c1)CCO2 (configuration not stated),-6%,3,21%,20%,0%
COC(=O)C1=C(C)N(c2ccc(C(=O)OC)cc2)C(=O)C1,u,9,0%,-6%,u
O=C(c1ccc(F)cc1)C1CCN(CCn2c(=S)[nH]c3ccccc3c2=O)CC1,15µM*,x,x,x,u
SMILES,DT40 TDP1 no CPT,IL-1B inflam inh,HT1080 IDH1KD tx,HT1080NT lethal,DT40 TDP1 CPT
Clc1cccc(OCc2nc(-c3ccncc3)n[nH]2)c1,-20%,18,-29%,-23%,-2%
Cc1ccc2ccc3cc(C(=O)N4CCN(c5ccccc5F)CC4)nc3c2[nH]1,16µM*,x,x,x,u
CCC(C)(C)n1nnnc1CN(Cc1ccco1)Cc1cc2cc3c(cc2[nH]c1=O)OCO3,16µM*,u,5%,6%,21µM*
Cc1ccc(C)c(Cn2c(=O)n(CCCC(=O)NCc3ccco3)c(=O)c3ccccc32)c1,u,35,13%,18%,-28%
Cc1cccc(C)c1NC(=S)NC(=O)c1ccc(Br)o1,u,14,-8%,-9%,u
Clc1nssc1=Nc1ccc(Br)cc1,13µM*,-97*,u,16µM*,10µM*
Cc1ccc(CN2CN(S(=O)(=O)c3cccs3)c3nc4ccccc4nc32)cc1,21µM*,-21,12%,8%,16µM*
CCCc1ccc(C#N)c(SC2CC(=O)N(c3ccc(OC)cc3)C2=O)n1 (configuration not stated),0%,24,-1%,-1%,7%
Cc1ccc(C)c(OCC(=O)OCc2csc(CC(=O)Nc3ccccc3C)n2)c1,-17%,26,-11%,-1%,-6%
C=C[C@@H]1c2cc(C)ccc2N(S(=O)(=O)c2ccc(C)cc2)[C@H](c2ccccc2)C1(C#N)S(=O)(=O)c1ccccc1 (some centres not stated),u,3,6%,8%,u
Cc1cc(=O)[nH]c2ccc(O)cc12,-1%,x,x,x,0.35µM*
O=C(Nc1nccs1)c1cc([N+](=O)[O-])ccc1Cl,u,-25,u,u,u
COc1ccc(-c2nn(-c3ccccc3)cc2C(N)=O)cc1OC,3%,-11,2%,12%,-4%
COc1cccc(C(O)c2nc(-c3cccc(C(C)C)c3)cs2)c1 (configuration not stated),u,0,u,-21%,u
N#Cc1cccc(OCCCN2CCC(C(O)(c3ccccc3)c3ccccc3)CC2)c1,16µM*,-57*,u,u,u
CCCCN(CC)C(=O)CCn1c(=O)c2cccn2c2cccnc21,18µM*,x,x,x,u
C[C@H](CO)N1C[C@H](C)[C@@H](CN(C)Cc2ccncc2)Oc2c(NC(=O)CCCCCC(=O)Nc3ccccc3N)cccc2C1=O,23µM*,1,6%,3%,u
O=C(NCc1ccc2c(c1)CCN2C(=O)c1ccc(Cl)cc1)c1cccc(F)c1,2%,x,x,x,7%
Cc1c(NC(=O)c2cccc3c(Cl)cccc23)cccc1-c1nc2ccccc2o1,21µM*,x,x,x,15µM*
Cc1ccc2cc(CN(CC3CCCO3)S(=O)(=O)c3ccc4c(c3)OCCO4)c(=O)[nH]c2c1C (configuration not stated),21µM*,-5,10%,5%,18µM*
